From PubChem BioAssay AID1159580 (chemical genetic matrix, 2015)
In all, about 5,500 compounds went through this assay and about 2,000 (36%) were called active. Roughly 18% stayed inconclusive and do not appear here. No stated cut-off is given here; in the data, active means normalized growth mostly below about 0.91 (no sharp cut-off); inconclusive means no clear call, values can overlap the other calls; inactive means mostly above about 0.92. The list shows a part of the results.

Assay: chemical genetic growth profiling, strain panel (AID 1159580);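 further: tested at 20 µM; growth read once vehicle control cultures reached saturation at 30 °C; 1 = growth at the plate median or of vehicle wells; lower values mean less growth of the strain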
Settings: S. cerevisiae deletion strains, growth OD

Measured: normalized growth

FC(F)(F)c1cccc(N2CCNCC2)c1
inactive: locus YAL013W, strain DEP1, active compounds read low 1 | locus YAL021C, strain ccr4, active compounds read low 0.992 | locus YAL026C, strain drs2, active compounds read low 1 | locus YAL030W, strain snc1, active compounds read low 0.99 | locus YBL061C, strain skt5, active compounds read low 0.992 | locus YBR009C, strain hhf1, active compounds read low 0.978 | locus YBR021W, strain FUR4, active compounds read low 0.991 | locus YBR023C, strain chs3, active compounds read low 0.996 | locus YBR171W, strain sec66, active compounds read low 1.01 | locus YBR229C, strain ROT2, active compounds read low 1.01 | locus YBR231C, strain swc5, active compounds read low 0.99 | locus YBR279W, strain paf1, active compounds read low 1 | locus YCL011C, strain gbp2, active compounds read low 0.999 | locus YCL016C, strain dcc1, active compounds read low 0.991 | locus YCL029C, strain bik1, active compounds read low 0.996 | locus YCL061C, strain MRC1, active compounds read low 1 | locus YCL069W, strain vba3, active compounds read low 1 | locus YCR088W, strain abp1, active compounds read low 1.01 | locus YDL005C, strain med2, active compounds read low 1 | locus YDL035C, strain GPR1, active compounds read low 1 | locus YDL040C, strain nat1, active compounds read low 0.988 | locus YDL074C, strain BRE1, active compounds read low 0.994 | locus YDL101C, strain DUN1, active compounds read low 1 | locus YDL134C, strain PPH21, active compounds read low 1.01 | locus YDL185W, strain tfp1, active compounds read low 0.994 | locus YDL192W, strain arf1, active compounds read low 0.995 | locus YDR001C, strain nth1, active compounds read low 1.01 | locus YDR069C, strain doa4, active compounds read low 0.973 | locus YDR101C, strain arx1, active compounds read low 0.994 | locus YDR137W, strain rgp1, active compounds read low 1 | locus YDR159W, strain sac3, active compounds read low 0.956 | locus YDR162C, strain NBP2, active compounds read low 1.01 | locus YDR195W, strain ref2 0.928 | locus YDR297W, strain sur2, active compounds read low 1 | locus YDR318W, strain mcm21, active compounds read low 0.989 | locus YDR334W, strain swr1, active compounds read low 1.01 | locus YDR335W, strain msn5, active compounds read low 0.993 | locus YDR388W, active compounds read low 0.977 | locus YDR392W, strain spt3, active compounds read low 0.89 | locus YDR502C, strain sam2, active compounds read low 0.98 | locus YEL003W, strain gim4, active compounds read low 1.01 | locus YEL037C, strain rad23, active compounds read low 1 | locus YEL061C, strain CIN8 (second series), active compounds read low 1.01 | locus YEL061C, strain CIN8, active compounds read low 1.01 | locus YER015W, strain faa2, active compounds read low 0.994 | locus YER016W, strain bim1, active compounds read low 0.995 | locus YER110C, active compounds read low 0.976 | locus YER111C, strain swi4, active compounds read low 0.999 | locus YER155C, strain BEM2 (second series), active compounds read low 0.93 | locus YER155C, strain BEM2, active compounds read low 1.01 | locus YER167W, strain BCK2, active compounds read low 1 | locus YFR010W, strain ubp6, active compounds read low 1.03 | locus YGL078C, strain dbp3, active compounds read low 0.973 | locus YGL086W, strain mad1, active compounds read low 0.983 | locus YGL167C, strain pmr1, active compounds read low 0.981 | locus YGL173C, strain kem1, active compounds read low 1.01 | locus YGL227W, strain vid30, active compounds read low 1 | locus YGL240W, strain doc1, active compounds read low 0.962 | locus YGL248W, strain PDE1, active compounds read low 1.01 | locus YGL253W, strain hxk2, active compounds read low 1.02 | locus YGR135W, strain pre9, active compounds read low 0.953 | locus YGR229C, strain SMI1, active compounds read low 0.987 | locus YGR252W, strain gcn5, active compounds read low 0.932 | locus YHR013C, strain ard1, active compounds read low 0.961 | locus YHR027C, strain rpn1, active compounds read low 0.994 | locus YHR030C, strain SLT2, active compounds read low 1.01 | locus YHR079C, strain IRE1 (second series), active compounds read low 0.998 | locus YHR094C, strain hxt1, active compounds read low 0.992 | locus YHR129C, strain ARP1, active compounds read low 1.01 | locus YHR142W, strain chs7, active compounds read low 1.02 | locus YHR200W, strain rpn10, active compounds read low 0.987 | locus YIL066C, strain RNR3, active compounds read low 1.02 | locus YIL073C, strain SPO22, active compounds read low 1.08 | locus YIL125W, strain kgd1, active compounds read low 0.974 | locus YIR030C, strain dcg1, active compounds read low 1 | locus YJL092W, strain hpr5, active compounds read low 1.01 | locus YJL095W, strain BCK1 (second series), active compounds read low 0.995 | locus YJL095W, strain BCK1, active compounds read low 1.02 | locus YJL115W, strain asf1, active compounds read low 0.998 | locus YJL129C, strain trk1, active compounds read low 1.03 | locus YJL134W, strain LCB3, active compounds read low 1 | locus YJL154C, strain vps35, active compounds read low 1 | locus YJL164C, strain tpk1, active compounds read low 0.993 | locus YJL166W, strain qcr8, active compounds read low 0.987 | locus YJL168C, strain set2, active compounds read low 0.987 | locus YJL187C, strain SWE1 (second series), active compounds read low 1.01
